In the library only some 8% were active in any assay of this set; here they are far more common.
SARS PLP yeast – qHTS of Yeast-based Assay for SARS-CoV PLP | S. cerevisiae expressing SARS-CoV PLpro, growth rescue | AID 485353, 2010 | 0.19% of 330,000 active | Potency, µM (series often up to 32.9 µM), usual class: activators; calls by dose curve; further: nearly all actives have a fitted effect of over 55% in size
HCMV antiviral – qHTS Assay for inhibitors of the human cytomegalovirus (HCMV). HFF cells, HCMV-luciferase reporter, 72 h; active compounds read low. activity change, negative = inhibition, % at 57.5 µM. 4.5% of 410,000 active; in the data active means activity change below about -60%; inconclusive means no clear call, values can overlap the other calls; inactive means above about -39%
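HFF cells seeded 16 h at 37C, treated with compounds, infected with luciferase-reporter HCMV at MOI 1 PFU/cell; luciferase read at 72 h post infection, normalized to buffer-only and Salinomycin controls.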
LASV entry inh – qHTS for Inhibitors of binding or entry into cells for Lassa Virus; Potency, µM (highest dose often 37.9 µM), actives largely listed as inhibitors; Lassa virus pseudotype entry inhibition, cell reporter; AID 540256, 2011; 1.2% of 300,000 active; calls by dose curve; tested in HEK293 cells; further: nearly all actives have a fitted effect of over 50% in size
HCV inhibitor – qHTS Assay for Inhibitors of Hepatitis C Virus (HCV). Huh7.5.1 HCVcc-Cre infection, luciferase reporter, 44 h. Potency, µM (titrated, usually from 41.8 µM), hits mostly inhibitors. 3.4% of 340,000 active; active means well fitted inhibition curve with a large enough effect; inconclusive means small, poorly fitted or top-dose-only effect, or another doubt; inactive means no such curve, though single readings can be large or run the other way
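HCVcc-Cre virus at an moi near 0.5 was added right after compound to cells cultured 4 h from seeding (1,000 cells/well). Luciferase activity was determined 44 h later, 15 min after substrate addition at RT.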
FMDV inh – High Throughput Screening for Foot and Mouth Disease Virus Antivirals. 1.2% of 410,000 active. Potency, µM (highest dose often 57.9 µM), most hits filed as inhibitors. FMDV antiviral cell-based qHTS. AID 1159524, 2015; calls by dose curve; tested in HEK293T cells; further: read-out not given here; nearly all actives have a fitted effect of over 45% in size
Marburg entry inh – qHTS for inhibitors of binding or entry into cells for Marburg Virus. Marburg virus pseudotyped entry inhibition, cell reporter. Potency, µM (top dose mostly 37.8 µM), actives largely listed as inhibitors. 1.8% of 300,000 active. AID 540276, 2011; calls by dose curve; tested in HEK293 cells
A number is an active result; . = inactive; ? = inconclusive; / = no result given; ! = not confirmed by another sample.

SMILES | SARS PLP yeast | HCMV antiviral | LASV entry inh | HCV inhibitor | FMDV inh | Marburg entry inh
CSc1ccc(-c2ccc(C(=O)NCC3CCCO3)c(N3CCC(O)CC3)n2)cc1 (stereo not drawn) | / | / | / | / | . | /
Cc1cccc(OCC(=O)N2CCN(C(=O)c3ccc([N+](=O)[O-])cc3)CC2)c1 | . | -61 | . | . | . | .
CCCC1NC(=S)N(C2CCCCC2)C1=O (stereo not drawn) | . | . | . | . | . | .
Cc1ccc(-n2nnnc2C2CCN(S(=O)(=O)c3ccc(OC(F)(F)F)cc3)CC2)cc1 | / | . | . | / | . | .
COc1ccc(C2CC(C(F)(F)F)n3nc(C(=O)NCc4cn(C)nc4C)c(Cl)c3N2)cc1 (stereo not drawn) | . | -72.0 | . | ? | / | ?
CCN(c1ccc(OC)cc1)S(=O)(=O)c1cc(-c2cc(C)no2)ccc1C(C)C | . | . | / | 13µM | . | /
CC[C@]12c3[nH]c4ccc(OC)cc4c3CCN1C(=O)C(CC(=O)NC/C=C(\C)CCC=C(C)C)C[C@@H]2C(=O)N1CCN(C(=O)C2CC2)CC1 (stereo partly drawn) | . | . | / | ? | . | .
Nc1ccc(Sc2cc(Cl)nc(N)n2)cc1 | . | / | / | . | / | .
O=C1CCCc2cc(S(=O)(=O)N3CCCC(C(=O)Nc4ccc(F)c(Cl)c4)C3)ccc2N1 (stereo not drawn) | / | . | . | / | 32µM | /
CC(=O)Nc1ccc(Oc2sc(C(=O)c3ccccc3)c(N)c2C#N)cc1 | . | -88 | 0.89µM | ? | ? | ?
N#CCCn1c(=O)cnc2cnc(Oc3ccccc3)nc21 | / | / | / | / | . | /
CCN1C(=O)NC(CCc2ccccc2)C(C(=O)OC)=C1C (stereo not drawn) | / | / | / | / | / | .
O=C(Nc1ccccc1)c1cccc(N2CCCS2(=O)=O)c1 | / | . | . | / | . | /
O=C(Nc1ccc(C(=O)N2CCCCC2)cc1)c1nsc2ccccc12 | / | . | . | / | . | /
COc1cccc(N2C(=O)/C(=C/c3ccc(C)o3)C(=O)NC2=S)c1 | . | . | / | . | 17.8µM | /
O=C(Cn1nnc(-c2ccccc2Cl)n1)Nc1cccc(S(=O)(=O)N2CCCC2)c1 | . | . | ? | ? | . | ?
COc1ccc(C(=O)NN/C(=N/S(=O)(=O)c2ccc(C)cc2)c2ccccc2)cc1 | . | . | 8.91µM | . | . | ?
S=C(Nc1ccc(Cl)c(Cl)c1)NC1CCCCC1 | . | -99 | . | ? | . | ?
C[C@H](CO)N1C[C@H](C)[C@@H](CN(C)Cc2cncnc2)Oc2cc(Br)ccc2S1(=O)=O | / | . | / | / | . | /
CN(C)c1ccc(CNC(=O)C2CCCN(S(=O)(=O)c3ccc4c(c3)oc(=O)n4C)C2)cc1 (stereo not drawn) | / | -105 | . | / | . | .
Cn1c(SCc2cccnc2)nc2c(c1=O)SCC2 | . | . | . | ? | . | .
O=C(CN1CCN(S(=O)(=O)c2ccc(Br)cc2)CC1)N/N=C/c1ccc(Cl)c([N+](=O)[O-])c1 | . | . | ? | 11µM | . | 15µM
O=C(Nc1csc([N+](=O)[O-])c1)Nc1c(Cl)cccc1Cl | . | -76 | / | . | . | /
CCOC(=O)c1sc(=S)n(C)c1NC(=O)c1ccc(C(C)(C)C)cc1 | . | -73 | ? | . | 25µM | 14µM
CC(=O)c1c(C)[nH]c(C(=O)N2CCN(c3ccc(F)cc3)CC2)c1C | . | -71 | . | . | . | .
SMILES | SARS PLP yeast | HCMV antiviral | LASV entry inh | HCV inhibitor | FMDV inh | Marburg entry inh
CN(c1ccccc1)S(=O)(=O)c1cccc(NC(=O)CSc2nnc(N)s2)c1 | . | . | ? | ? | ? | 18.4µM
COc1cc(C2CC(c3cccs3)=NN2C(=O)CCl)ccc1OC(F)F (stereo not drawn) | . | -97 | ? | 11µM | 16µM | ?
CC(C)Oc1ccc(C(=O)Nc2cc(S(=O)(=O)N3CCOCC3)ccc2N2CCOCC2)cc1 | . | . | 13µM | ? | . | ?
COc1ccc(N2C(=O)/C(=C/c3ccc(N(C)C)o3)C(=O)NC2=S)cc1 | . | . | / | . | . | /
Nc1ccc(C(=O)N/N=C2\CCCc3c2[nH]c2ccccc32)cc1 | . | . | . | ? | . | .
Cc1ccccc1NC(=O)C(=O)NCC(c1ccc2c(c1)OCO2)N1CCN(c2ccccc2)CC1 (stereo not drawn) | / | ? | 10µM | / | . | /
COc1cccc(-c2ccc(O)c(CNCc3cccc(OC)c3OC)c2)n1 | / | / | / | / | . | /
Cc1ccc(C(O)CSc2nnc(-c3ccc4ccccc4c3)n2C)cc1 (stereo not drawn) | . | . | ? | . | . | .
CCc1ccc(/C=C2\SC(=S)N(CCCC(=O)N3CCN(C)CC3)C2=O)cc1 | / | -100.5 | / | / | . | /
CCOc1ccccc1NC(=O)Cn1c(=O)n(Cc2ccccc2)c(=O)c2c(C)c(C)sc21 | / | . | . | / | . | .
Cc1ccc(NS(=O)(=O)c2ccc3c(c2)CC(=O)N3)c(C)c1 | . | . | / | . | . | /
COc1ccccc1CN1CC(C(=O)N2CCCCCCC2)CCC1=O (stereo not drawn) | . | . | . | . | . | .
COc1ccc(/C=C2\SC(=S)N(CCCC(=O)N3CCN(C)CC3)C2=O)cc1 | . | -77.3 | ? | . | . | ?
O=C(CC(=O)c1ccccc1O)c1ccc(F)cc1 | . | . | ? | 32µM | . | ?
Cc1ccc(OCc2nc3ccccc3n2CC(C)C)cc1 | / | . | . | / | . | .
CCN(CC)C(=O)c1sc2nc(-c3cccs3)cc(-c3cccs3)c2c1N | . | -64.0 | / | . | . | .
COc1ccc(OC)c(CNn2c(-c3cccc(C)c3)nc3ccccc3c2=O)c1 | . | ? | . | ? | / | ?
CC(C)c1ccc(NC(=O)c2cc(S(=O)(=O)N3CCCCC3)c[nH]2)cc1 | . | . | / | . | . | /
COC(=O)c1c(C)[nH]c(C(=O)OCc2csc(CC(=O)Nc3ccccc3C)n2)c1C | . | . | . | ? | . | 10µM
Cc1c(CN2CCC(CO)(CCOc3ccccc3)CC2)[nH]c2c(Cl)cccc12 | . | . | / | 14µM | . | /
CC(CCc1ccccc1)NC(=O)COC(=O)c1ccc(NC(N)=O)cc1 (stereo not drawn) | . | -71.0 | / | . | . | /
O=C(Cc1cccs1)N[C@H]1CC[C@@]23CCCN2C(=O)CCC[C@H]3[C@H]1Cc1ccccc1 | / | . | / | / | / | /
Cc1c(NC(=O)c2ccc(Cl)cc2)cc(C(C)C)c(O)c1S(=O)(=O)c1ccc(Cl)cc1 | / | . | . | / | . | ?
O=C(Nc1nc(-c2ccccc2)c(-c2ccccc2)o1)c1ccc(F)cc1 | . | . | . | ? | . | 10µM
Nc1nc(-c2ccc3ccccc3c2)cs1 | . | . | . | . | . | ?
SMILES | SARS PLP yeast | HCMV antiviral | LASV entry inh | HCV inhibitor | FMDV inh | Marburg entry inh
COc1ccccc1CNS(=O)(=O)c1ccc(-c2cc(C)no2)cc1 | . | -60 | / | ? | ? | /
O=C(Nc1ccccc1Cl)N[C@H]1CC[C@@]23CCCN2C(=O)CCC[C@H]3C1Cc1ccccc1 (stereo partly drawn) | / | . | / | / | / | /
COc1ccc(OC(=O)c2cnc3n(c2=O)CCS3)cc1 | . | . | . | . | . | .
CC(C)Oc1ccc(C(=O)NC2CCCCC2)cc1 | . | . | . | . | . | .
CCOCCCNC(=O)/C(C#N)=C/c1ccc([N+](=O)[O-])o1 | . | -99 | ? | ? | 32µM | ?
COc1ccc(NC2SC(=O)N(C)C2=O)cc1 (stereo not drawn) | ? | . | / | . | . | /

High-throughput results (PubChem BioAssay)
